HTT cytoprotect = qHTS Multiplex Assay to Identify Dual Action Probes in a Cell Model of Huntington: Cytoprotection (ATP). PC12 HTT-Q103 induced, cytoprotection, ATP luminescence, 40 h. Potency, µM (titrated, usually from 56.4 µM), for inactives: cytoprotection (ATP increase), actives largely listed as activators. 0.14% of 230,000 active. AID 1471, 2008; note: potency is the fitted concentration of half-maximal effect; % of control where 0% means no effect; nearly all actives have a fitted effect of over 45% in size
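Cells were plated at 1500 per well in phenol red-free DMEM with 5% equine and 5% calf serum. Tebufenozide (100 nM final) and compounds were added, then ATPlite reagent, and luminescence was read.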
PNC inhibitor = High Content Assay for Compounds that inhibit the Assembly of the Perinucleolar Compartment. activity change (PNC), negative = inhibition, % at 10 µM. PC3M PTB-GFP, PNC prevalence imaging, 16 h; stronger effect = lower value. 3.1% of 140,000 active. AID 2417, 2010;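 active = readout at or below -70, meaning at least 70% loss of cells showing the perinucleolar compartment, a nuclear body marking cancer cells; inconclusive = readout between -30 and a set limit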;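 note: plate controls were DMSO wells for no effect and camptothecin positive control wells for full effect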
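Read-out is percentage of cells bearing a perinucleolar compartment, from automated 20x imaging of fixed, Hoechst-stained PC3M PTB-GFP cells. Cells were seeded 4 h, then exposed 16 h to compound (23 nl of library stock) in duplicate plates.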
12-hLO inh = qHTS Assay for Inhibitors of 12-hLO (12-human lipoxygenase). Potency, µM (top dose mostly 57.1 µM), without a hit: at the highest dose activity change, negative = inhibition, most hits filed as inhibitors. AID 1452, 2008. purified 12-hLO, xylenol orange hydroperoxide absorbance. 0.12% of 150,000 active. Polyunsaturated fatty acid lipoxygenase ALOX12 (Homo sapiens), P18054; note: potency is the fitted concentration of half-maximal effect; % is set by controls: 0 for no effect and ±100 for the full control effect; nearly all actives have a fitted effect of over 55% in size
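150 nM 12hLO, 25 mM Hepes pH 7.0 + 0.01% Triton X-100; cpd preinc 15 min RT; 40 uM arachidonic acid, 30 min RT; Fe-XO 30 min; A573/A405 ratio as read-out.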
IMPase cell inh = qHTS Assay for Identifying the Cell-Membrane Permeable IMPase Inhibitors | Inositol monophosphatase 1 (Rattus norvegicus), P97697 | 120,000 tested, under 10 active | inhibition (IP1 accumulation), % at 46.1 µM | CHO-M1 cells, IP1 accumulation, HTRF TR-FRET ratio; active = well fitted curve in the direction sought with a large enough effect in the signal ratio, not every such curve was filed as active; inconclusive = small, poorly fitted or top-dose-only effect, or a change in a side signal; inactive = no such curve, though single readings can be large or run the other way; the % refers to the signal ratio;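 note: cells stimulated with carbachol in lithium chloride buffer; plate controls were DMSO basal wells for no effect and reference inhibitor wells for full effect; higher means more IMPase inhibition seen as more IP1 and lower FRET ratio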
Target sequence (P97697 whole entry, looked up): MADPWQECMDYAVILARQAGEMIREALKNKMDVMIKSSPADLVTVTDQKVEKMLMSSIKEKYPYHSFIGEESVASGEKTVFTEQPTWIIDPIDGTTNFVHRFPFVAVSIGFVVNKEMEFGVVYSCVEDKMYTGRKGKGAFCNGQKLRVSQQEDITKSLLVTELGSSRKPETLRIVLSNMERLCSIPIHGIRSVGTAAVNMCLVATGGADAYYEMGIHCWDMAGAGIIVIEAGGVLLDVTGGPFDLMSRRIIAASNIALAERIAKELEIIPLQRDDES
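The IP-One HTRF competitive assay in carbachol-stimulated CHO-M1 cells quantifies cellular IP1. Compounds spanned up to 46 uM final, and activity is expressed as AC50 from concentration-response fits of the ratio and donor data.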
NPSR antagonist = qHTS Assay for Antagonists of the Neuropeptide S Receptor: cAMP Signal Transduction; Q6W5P4; CHO-NPSR cells, cAMP TR-FRET, antagonist mode; Potency, µM (doses to about 38.3 µM), for inactives: at the highest dose activity change, negative = inhibition, usual class: inhibitors; 1% of 220,000 active; AID 1461, 2008; note: potency is the fitted concentration of half-maximal effect; % is set by controls: 0 for no effect and ±100 for the full control effect; nearly all actives have a fitted effect of over 50% in size
Target sequence (Q6W5P4 whole entry, looked up): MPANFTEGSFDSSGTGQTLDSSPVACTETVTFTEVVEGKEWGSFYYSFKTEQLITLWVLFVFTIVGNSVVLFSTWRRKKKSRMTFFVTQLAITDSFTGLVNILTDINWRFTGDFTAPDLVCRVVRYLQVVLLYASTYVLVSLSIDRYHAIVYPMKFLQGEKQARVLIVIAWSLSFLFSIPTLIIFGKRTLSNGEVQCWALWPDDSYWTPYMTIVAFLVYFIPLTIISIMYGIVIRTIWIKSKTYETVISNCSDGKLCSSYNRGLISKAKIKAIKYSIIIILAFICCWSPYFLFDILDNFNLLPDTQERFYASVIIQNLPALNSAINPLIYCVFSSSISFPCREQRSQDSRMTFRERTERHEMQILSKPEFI
HttQ103 aggreg = qHTS Multiplex Assay to Identify Dual Action Probes in a Cell Model of Huntington: Aggregate Formation (GFP); PC12 HttQ103-GFP aggregates, Acumen cytometry, 40 h; Potency, µM (series often up to 46.1 µM), for the others: top-dose activity change, negative = inhibition, most hits filed as inhibitors; 1.1% of 220,000 active; note: potency is the fitted concentration of half-maximal effect; % is set by controls: 0 for no effect and ±100 for the full control effect; nearly all actives have a fitted effect of over 60% in size
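Compounds (qHTS titration) were added to PC12 cells expressing an ecdysone-driven HTT exon 1 Q103–GFP fusion after induction with 100 nM tebufenozide. Aggregate formation was measured as GFP objects in cell lysates.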
* marks the source's active call; other numbers are inactive results; [ ] = remark or other dose. Compounds with a hit are over-represented: about 3.3% of the library has one in this group of screens. Unless noted, calls come from the whole dose curve; as a rule, active = well fitted curve in the direction sought with a large enough effect; inconclusive = small, poorly fitted or top-dose-only effect, or another doubt; inactive = no such curve, though single readings can be large; an effect the other way counts as inactive or inconclusive.

`C/C(CCN1CCCc2nc(C)c(C)cc21)=N\O[C@@H](C)c1cn([C@H](CO)Cc2ccccc2)nn1` gave HTT cytoprotect 2.8%[10 µM].
O=C(c1cnccn1)N1CCC[C@@]2(CCN(Cc3cc(C(F)(F)F)cc(C(F)(F)F)c3)C2)C1 was read as HTT cytoprotect 12.8% and 12-hLO inh -1.4%.
`COc1ccc(-c2cc3c(=O)n(CC(=O)NC4CCN(Cc5ccccc5)CC4)ncn3n2)cc1` gave HTT cytoprotect -1.3%[1.9 µM], PNC inhibitor -90.5*, 12-hLO inh -7.5%, IMPase cell inh 2.3, NPSR antagonist -8.9%[46.1 µM] and HttQ103 aggreg 5.1%.
`CC(=O)NCCC(Cc1ccccc1)c1ccco1` (stereo not drawn) gave HTT cytoprotect -18.3%[0.074 µM], PNC inhibitor -100.0*, 12-hLO inh -1.8%, IMPase cell inh 0.5, NPSR antagonist 0.3%[46.1 µM] and HttQ103 aggreg 3.2%.
Screening O=C(c1cccc(F)c1)N1CCC2(CC1)CN(C(c1ccccc1)c1ccccc1)C2 returned HTT cytoprotect -4.1% and 12-hLO inh 3.3%.
For COc1ccc(O)c(/C=N/n2c(-c3ccco3)csc2=Nc2cccnc2)c1 the results were HTT cytoprotect 33.9%[10 µM], PNC inhibitor 66.0, 12-hLO inh 2.3%, NPSR antagonist 12.9% and HttQ103 aggreg -11.7%.
For CC(Nc1nc(-c2ccc3c(c2)NC(=O)CO3)cs1)c1ccccc1 (stereo not drawn) the results were HTT cytoprotect 5.3%, NPSR antagonist -52.3% and HttQ103 aggreg inconclusive.
COC(=O)C(/C=N/OCc1ccc([N+](=O)[O-])cc1)NC(=O)c1cccc(Cl)c1 (stereo not drawn) was read as HTT cytoprotect -3.0%, PNC inhibitor -98.4*, 12-hLO inh -10.8%, IMPase cell inh -2.7, NPSR antagonist -16.8%[46.1 µM] and HttQ103 aggreg -16.6%.
For COc1ccc(CNC(=O)c2ccc(N3CCOCC3)c([N+](=O)[O-])c2)cc1 the results were HTT cytoprotect -37.5%, NPSR antagonist -6.2% and HttQ103 aggreg -5.4%.
`NC(=O)c1cc(-c2ccccc2)nc(Oc2ccccc2)n1` gave HTT cytoprotect 4.5%, PNC inhibitor -116.6*, 12-hLO inh -3.4%, IMPase cell inh -0.6, NPSR antagonist -1.5%[46.1 µM] and HttQ103 aggreg -6.3%.
`COc1cccc(N=CC2=C(O)CC(C)(C)CC2=O)c1` gave PNC inhibitor -113.4*, 12-hLO inh -0.2%, NPSR antagonist 7.6% and HttQ103 aggreg inconclusive.
Screening CCN(CC)c1ccc2c(Cl)c(Br)c(=O)oc2c1 returned HTT cytoprotect inconclusive, PNC inhibitor -25.3, 12-hLO inh -6.2%, IMPase cell inh inconclusive, NPSR antagonist 3.16µM* and HttQ103 aggreg inconclusive.
Screening O=C(NCc1ccco1)C1CC2CCC1C2 (stereo not drawn) returned HTT cytoprotect 7.0%, PNC inhibitor -9.7, 12-hLO inh -2.7%, IMPase cell inh -9.2, NPSR antagonist 7.7%[46.1 µM] and HttQ103 aggreg -1.9%[9.22 µM].
For COc1ccc(S(=O)(=O)N2CCOCC2)cc1NC(=O)COC(=O)C1COc2ccccc2O1 (stereo not drawn) the results were HTT cytoprotect 38.4%[10 µM], PNC inhibitor -92.3*, 12-hLO inh 1.2%, NPSR antagonist 21.6% and HttQ103 aggreg -12.7%.
`C/C=C/c1c(F)c(F)c(Oc2ccc(C(=O)O)cc2)c(F)c1F` gave HTT cytoprotect 6.7%, PNC inhibitor -84.5*, 12-hLO inh 5.3%, IMPase cell inh -2.2, NPSR antagonist 3.6%[46.1 µM] and HttQ103 aggreg inconclusive.
For COc1ccc(C2C(C(=O)N3CCN(c4ccccc4)CC3)c3ccccc3C(=O)N2C)cc1 (stereo not drawn) the results were HTT cytoprotect -20.8%[10 µM], PNC inhibitor -100.0*, 12-hLO inh -3.2%, IMPase cell inh -0.5, NPSR antagonist -15.2%[46.1 µM] and HttQ103 aggreg -17.0%.
Screening CCn1c(-c2ccc(F)cc2)n[nH]c1=S returned HTT cytoprotect -6.2%[0.074 µM], PNC inhibitor 14.2, 12-hLO inh 1.9%, IMPase cell inh -13.0, NPSR antagonist -0.3%[46.1 µM] and HttQ103 aggreg -2.5%.
COc1ccc(CCNc2nc(C)nc3c2oc2ccccc23)cc1OC was read as HTT cytoprotect -68.1%[10 µM], PNC inhibitor inconclusive, 12-hLO inh 4.7%, IMPase cell inh 6.3, NPSR antagonist -28.8%[46.1 µM] and HttQ103 aggreg inconclusive.
`Cc1ccc(-n2c(C)nc3c(cnn3-c3ccccc3Cl)c2=O)cc1C` gave HTT cytoprotect 26.9%[10 µM], PNC inhibitor 2.5, 12-hLO inh -9.0%, IMPase cell inh 1.0, NPSR antagonist -16.4%[46.1 µM] and HttQ103 aggreg 7.2%.
Screening O=C(NCc1cccc2ccccc12)[C@H]1C[C@@H]1[C@H](NP(=O)(c1ccccc1)c1ccccc1)c1ccccc1 returned HTT cytoprotect -35.2% and 12-hLO inh -13.5%.
Cc1ccc2c(c1)C=CC(C)(C)S2=O (stereo not drawn) was read as HTT cytoprotect 9.9%[10 µM], PNC inhibitor 23.0, 12-hLO inh -3.7%, NPSR antagonist 7.2% and HttQ103 aggreg -8.6%.
For O=C1C=C(Nc2ccccc2)C(=O)c2ccccc21 the results were HTT cytoprotect -133.5%, NPSR antagonist 56.8% and HttQ103 aggreg 11.2µM*.
`N[C@@H](CSC(=O)c1ccccc1)C(=O)O` gave HTT cytoprotect -14.8%[10 µM] and 12-hLO inh 0.4%[11.4 µM].
For CCCCCc1ccc(S(=O)(=O)NCCc2ccncc2)cc1 the results were HTT cytoprotect -8.5%, PNC inhibitor 5.8, 12-hLO inh -4.5%, IMPase cell inh 0.6, NPSR antagonist -12.4%[46.1 µM] and HttQ103 aggreg 11.2µM*.
C=CCNc1nc(-c2c(C)nc3sccn23)cs1 was read as HTT cytoprotect 21.6%[10 µM], PNC inhibitor -25.1, 12-hLO inh -2.2%, IMPase cell inh inconclusive, NPSR antagonist -4.6%[46.1 µM] and HttQ103 aggreg -19.4%.
COc1ccc(NC(=O)C(=O)NNC(=O)c2cccs2)cc1 was read as HTT cytoprotect -0.1%[10 µM], PNC inhibitor -93.5*, 12-hLO inh 0.2%, NPSR antagonist -3.1% and HttQ103 aggreg -12.5%.
For COc1cc(C(=O)/C=C/Nc2ccc(NC(C)=O)cc2)cc(OC)c1OC the results were HTT cytoprotect -17.8%[10 µM], PNC inhibitor -95.2*, 12-hLO inh 0.4%, NPSR antagonist 6.6% and HttQ103 aggreg -3.1%.

Assay outcomes (PubChem BioAssay)
